Experimental findings from PubChem BioAssay are described below.

The test system of assay [1] is Plasmodium falciparum Sir2 (PF13_0152, Sir2A). The experiment in a line: pfSir2 binders on small-molecule microarrays, primary screen, biochemical, small-molecule microarray, 635 nm fluorescence (AID 1098).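 Note: score merges spot fluorescence intensity with its signal-to-noise ratio.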 The following applies: small-molecule microarray binding, fluorescence 635 nm; higher = more signal.
Assay [2] can be described thus: small-molecule microarray binders of probe aDKK1, primary screen, biochemical, biotinylated probe, 635/667 nm fluorescence (AID 1099).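 Note: score merges 667nm spot fluorescence with signal to noise across triplicate slides.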 The conditions noted are these: higher = more signal.
The nature of assay [3]: small-molecule microarray binders of probe aCHRDL2, primary screen, biochemical, biotinylated probe, 635/667 nm fluorescence (AID 1100). The conditions noted are these: higher = more signal.
The nature of assay [4]: splicing luciferase reporter signal modulators, primary screen, spliceosome inhibition project, cell-based, HEK293, splice +/- reporter (AID 1101).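 Note: HEK293 cells carrying a splicing-competent luciferase reporter gene; test concentration not given here.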 The following applies: luminescence, 24 h, higher = more signal, called active from +8 up or from −8 down.
Assay [5] concerns the target Fibroblast growth factor 10 (Homo sapiens) (UniProt O15520). The experiment in a line: FGF10 binders on small-molecule microarrays, primary screen, biochemical, small-molecule microarray, 635 nm fluorescence (AID 1102). The conditions noted are these: FGF10 binding, fluorescence 635 nm, higher = more signal.
Assay [6] relates to glycogen synthase kinase-3 (GSK3A per assay name; protocol says GSK3B). The experiment in a line: GSK3 binders on small-molecule microarrays, primary screen, biochemical, small-molecule microarray, 635 nm fluorescence, GSK3A (AID 1103). Note: the record names both GSK3A and GSK3B. The following applies: small-molecule microarray binding, fluorescence 635 nm; higher = more signal.
Assay [7] deals with Epidermal growth factor receptor (Homo sapiens) (UniProt P00533). Briefly: EGFR binders on small-molecule microarrays, primary screen, biochemical, small-molecule microarray, 635 nm fluorescence (AID 1104).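 Note: score merges 667 nm emission intensity with spot signal to noise over triplicate slides.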 The following applies: EGFR binding, higher = more signal.
Epidermal growth factor receptor (Homo sapiens), sequence (P00533 whole entry, looked up): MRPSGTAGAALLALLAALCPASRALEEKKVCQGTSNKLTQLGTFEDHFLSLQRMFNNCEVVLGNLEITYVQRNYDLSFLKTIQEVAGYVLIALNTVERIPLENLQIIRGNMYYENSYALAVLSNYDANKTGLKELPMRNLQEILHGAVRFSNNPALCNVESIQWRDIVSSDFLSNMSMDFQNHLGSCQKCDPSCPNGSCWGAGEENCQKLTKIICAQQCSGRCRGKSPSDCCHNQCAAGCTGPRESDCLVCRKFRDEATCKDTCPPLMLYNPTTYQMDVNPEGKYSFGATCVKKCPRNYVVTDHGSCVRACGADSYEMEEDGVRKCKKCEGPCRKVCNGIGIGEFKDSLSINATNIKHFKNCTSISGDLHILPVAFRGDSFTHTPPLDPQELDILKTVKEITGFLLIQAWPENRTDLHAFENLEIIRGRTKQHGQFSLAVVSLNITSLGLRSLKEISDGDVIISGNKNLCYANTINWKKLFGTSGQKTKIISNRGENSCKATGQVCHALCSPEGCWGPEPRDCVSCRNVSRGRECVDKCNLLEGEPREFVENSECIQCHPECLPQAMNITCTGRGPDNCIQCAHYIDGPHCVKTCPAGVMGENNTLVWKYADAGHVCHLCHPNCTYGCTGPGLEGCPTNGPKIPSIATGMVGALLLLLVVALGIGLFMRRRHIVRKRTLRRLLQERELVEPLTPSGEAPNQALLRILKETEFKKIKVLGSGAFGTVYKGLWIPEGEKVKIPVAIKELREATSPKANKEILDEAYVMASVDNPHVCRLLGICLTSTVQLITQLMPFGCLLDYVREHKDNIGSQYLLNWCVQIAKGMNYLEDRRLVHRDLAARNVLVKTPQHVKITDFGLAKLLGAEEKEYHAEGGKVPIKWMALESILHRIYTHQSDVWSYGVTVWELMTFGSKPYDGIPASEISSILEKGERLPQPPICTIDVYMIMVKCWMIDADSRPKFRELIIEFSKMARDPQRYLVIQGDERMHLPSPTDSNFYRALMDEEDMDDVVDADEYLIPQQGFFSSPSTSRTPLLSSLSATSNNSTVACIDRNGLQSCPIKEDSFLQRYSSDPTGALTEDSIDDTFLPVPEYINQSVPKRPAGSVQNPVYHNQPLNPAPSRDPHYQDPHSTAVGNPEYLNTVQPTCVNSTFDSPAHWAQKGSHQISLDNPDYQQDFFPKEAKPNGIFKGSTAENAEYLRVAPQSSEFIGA
Assay [8] has as its target Follistatin-related protein 3 (Homo sapiens) (UniProt O95633). Briefly: FSTL3 binders on small-molecule microarrays, primary screen, biochemical, small-molecule microarray, 635 nm fluorescence (AID 1105).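 Note: score merges emission near 667 nm and signal to noise per printed spot across three slides.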 The conditions noted are these: FSTL3 binding, higher = more signal.
Assay [9] has as its target Dickkopf-related protein 1 (Homo sapiens) (UniProt O94907). The experiment in a line: DKK1 binders on small-molecule microarrays, primary screen, biochemical, small-molecule microarray, 635 nm fluorescence scan (AID 1106).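 Note: score merges emission near 667 nm with signal to noise over three replicate slides.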 The following applies: DKK1 binding, higher = more signal.
Assay [10] deals with Inhibin beta A chain (activin A). Briefly: INHBA (activin A) binders on microarrays, primary screen, biochemical, small-molecule microarray, 635 nm fluorescence scan (AID 1107).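 Note: mouse activin A protein probed at 4.33 µg/mL on printed slides; score merges bound-protein fluorescence near 667 nm with spot signal-to-noise.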 The following applies: small-molecule microarray binding, higher = more signal.
Assay [11] deals with Human papillomavirus type 1a protein E7 (residues 44-93). Briefly: HPV1a E7 fragment binders on microarrays, primary screen, biochemical, small-molecule microarray, residues 44-93, 635 nm fluorescence (AID 1108).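 Note: E7 fragment applied at 1 µg/mL in TBST for 1 h at 4 C; score combines spot fluorescence with its signal to noise ratio.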 The following applies: small-molecule microarray binding, fluorescence 635 nm; higher = more signal.
A short description of assay [12]: modulators of HCV replicon luciferase signal, primary screen, HCV replication inhibitor project, Huh7 cells, luciferase reporter (AID 1109).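 Note: huh7 hepatoma cells harbouring a luciferase neomycin HCV replicon reporter; luciferase luminescence as measure of HCV replicon replication; test concentration not given here.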 The following applies: 48 h, higher = more signal.
Assay [13] concerns the target Left-right determination factor 2 (Homo sapiens) (UniProt O00292). The experiment in a line: LEFTY2 binders on small-molecule microarrays, primary screen, biochemical, small-molecule microarray, 635 nm fluorescence scan (AID 1110). The following applies: LEFTY2 binding, higher = more signal.
The target in assay [14] is Calmodulin-1 (Homo sapiens) (UniProt P0DP23). The experiment in a line: CALM1 binders on microarrays, EGTA buffer, profiling panel, biochemical, small-molecule microarray, Cy5-labelled CALM1 (AID 1111).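 Note: labelled calmodulin applied in Tris saline Tween buffer holding calcium plus EGTA and DTT.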 The conditions noted are these: Cy5-CALM1 binding fluorescence, higher = more signal.
For assay [15] the target is unchanged. The experiment in a line: calcium-bound CALM1 binders on microarrays, profiling panel, artefact control for SMM control-protein annotation, biochemical, small-molecule microarray, Cy5-labelled CALM1, plus calcium (AID 1112).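 Note: score merges spot fluorescence with signal to noise from triplicate slides.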 The conditions noted are these: Cy5-CALM1 binding fluorescence, higher = more signal.
Assay [16] in a line: small-molecule microarray binders of probe aWnt5a, primary screen, biochemical, biotinylated probe, 635/667 nm fluorescence (AID 1113).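 Note: score merges 667 nm fluorescence intensity with signal-to-noise per printed feature.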 The following applies: higher = more signal.
Assay [17] in a line: small-molecule microarray binders of probe aShh, primary screen, biochemical, biotinylated probe, 635/667 nm fluorescence (AID 1114).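 Note: probe is biotin-labelled aShh protein from a stem cell growth factor screen; measures binding of labelled protein to compounds printed on the slide; score merges feature fluorescence at 667 nm with signal-to-noise.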 The following applies: higher = more signal.
Assay [18] can be described thus: small-molecule microarray binders of probe aNog, primary screen, biochemical, biotinylated probe, 635/667 nm fluorescence (AID 1115).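 Note: probe is biotinylated aNog protein used at 0.15 µg/mL for 1 h at 4 C; z-score combines 667 nm fluorescence of each spot with its signal to noise.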 The conditions noted are these: higher = more signal.
For assay [19], the target named is Torsin-1A-interacting protein 1 (Homo sapiens) (UniProt Q5JTV8). Briefly: LAP1 binders from COS7 cell lysate, primary screen, small-molecule microarray, 635/667 nm fluorescence (AID 1116). The following applies: COS7-hLAP1 lysate binding, 635 nm fluorescence, higher = more signal.
Torsin-1A-interacting protein 1 (Homo sapiens), sequence (Q5JTV8 whole entry, looked up): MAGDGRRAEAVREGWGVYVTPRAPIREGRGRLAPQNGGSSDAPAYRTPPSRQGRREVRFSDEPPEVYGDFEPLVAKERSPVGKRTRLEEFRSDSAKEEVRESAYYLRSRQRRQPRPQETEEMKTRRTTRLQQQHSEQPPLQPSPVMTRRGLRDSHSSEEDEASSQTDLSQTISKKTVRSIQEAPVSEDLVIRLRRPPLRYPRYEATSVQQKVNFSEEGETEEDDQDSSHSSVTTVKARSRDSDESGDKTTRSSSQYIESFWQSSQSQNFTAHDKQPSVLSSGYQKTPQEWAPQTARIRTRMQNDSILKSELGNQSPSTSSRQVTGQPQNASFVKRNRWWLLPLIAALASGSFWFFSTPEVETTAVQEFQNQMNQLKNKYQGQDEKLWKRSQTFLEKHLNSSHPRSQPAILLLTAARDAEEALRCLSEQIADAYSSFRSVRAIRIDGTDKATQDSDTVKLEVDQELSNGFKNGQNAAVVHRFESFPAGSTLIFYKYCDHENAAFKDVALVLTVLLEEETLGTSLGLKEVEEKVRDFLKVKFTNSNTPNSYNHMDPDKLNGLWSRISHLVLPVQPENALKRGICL
Assay [20] addresses Alpha-bungarotoxin (Bungarus multicinctus) (UniProt P60615). The experiment in a line: alpha-bungarotoxin binders on microarray, profiling panel, artefact control for SMM control protein annotation, biochemical, small-molecule microarray, Alexa647 label, 635/667 nm fluorescence (AID 1117). The conditions noted are these: alpha-BTX-A647 binding fluorescence, higher = more signal.

Activity calls are given as the source filed them.

Dickkopf-related protein 1 (Homo sapiens), sequence (O94907 whole entry, looked up): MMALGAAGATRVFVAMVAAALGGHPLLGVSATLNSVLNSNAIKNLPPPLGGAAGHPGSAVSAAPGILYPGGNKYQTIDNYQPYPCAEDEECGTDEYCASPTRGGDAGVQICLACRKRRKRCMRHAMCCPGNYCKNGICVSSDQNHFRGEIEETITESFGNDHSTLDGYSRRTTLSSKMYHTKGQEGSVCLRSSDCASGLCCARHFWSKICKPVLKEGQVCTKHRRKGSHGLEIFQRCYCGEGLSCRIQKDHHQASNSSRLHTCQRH
Follistatin-related protein 3 (Homo sapiens), sequence (O95633 whole entry, looked up): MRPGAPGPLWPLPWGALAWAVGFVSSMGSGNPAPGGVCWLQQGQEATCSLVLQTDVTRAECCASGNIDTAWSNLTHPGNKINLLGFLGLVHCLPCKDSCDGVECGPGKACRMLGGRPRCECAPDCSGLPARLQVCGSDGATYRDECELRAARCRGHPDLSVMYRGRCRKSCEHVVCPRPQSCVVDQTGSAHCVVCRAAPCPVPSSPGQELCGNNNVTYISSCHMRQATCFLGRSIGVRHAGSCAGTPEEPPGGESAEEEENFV
Alpha-bungarotoxin (Bungarus multicinctus), sequence (P60615 whole entry, looked up): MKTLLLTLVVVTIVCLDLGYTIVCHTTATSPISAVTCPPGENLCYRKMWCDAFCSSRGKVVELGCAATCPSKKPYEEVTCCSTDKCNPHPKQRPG
Left-right determination factor 2 (Homo sapiens), sequence (O00292 whole entry, looked up): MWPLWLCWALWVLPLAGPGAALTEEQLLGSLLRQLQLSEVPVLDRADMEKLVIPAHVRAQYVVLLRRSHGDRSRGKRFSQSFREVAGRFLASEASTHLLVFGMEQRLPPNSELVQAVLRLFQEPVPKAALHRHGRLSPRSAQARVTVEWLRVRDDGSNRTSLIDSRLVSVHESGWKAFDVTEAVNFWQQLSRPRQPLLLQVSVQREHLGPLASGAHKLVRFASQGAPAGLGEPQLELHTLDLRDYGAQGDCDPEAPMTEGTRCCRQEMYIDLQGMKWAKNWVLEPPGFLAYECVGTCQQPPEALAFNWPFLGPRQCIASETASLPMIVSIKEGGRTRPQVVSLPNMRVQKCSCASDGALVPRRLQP
Fibroblast growth factor 10 (Homo sapiens), sequence (O15520 whole entry, looked up): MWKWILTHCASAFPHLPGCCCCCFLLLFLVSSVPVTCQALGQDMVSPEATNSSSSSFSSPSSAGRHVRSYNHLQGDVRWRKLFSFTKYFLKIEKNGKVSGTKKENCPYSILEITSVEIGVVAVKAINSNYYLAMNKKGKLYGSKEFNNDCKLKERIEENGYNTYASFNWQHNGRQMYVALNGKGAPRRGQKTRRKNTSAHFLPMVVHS

As for `[N-]=[N+]=NCc1ccccc1C[C@]1(C(=O)NCC(O)CO)N=C(c2ccc(OCCCO)cc2)O[C@H]1c1ccccc1N=[N+]=[N-]` (stereo not given in full), the composite z-score was 0.3 in assay [1]; 1.38 in assay [2]; 1.1 in assay [3]; 0.0684 in assay [5]; 0.091 in assay [6]; -0.166 in assay [7]. Further, the composite z-score is -0.318 in [8]; -0.894 in assay [9]; 0.967 in [10]; 1.38 in [11]; -1.22 in assay [13]; 1.03 in assay [14]. Besides, the composite z-score in assay [15] amounted to 1.04; in assay [16] it was 0.0633; in assay [17], 0.14; in [18] it was 1.18; in [19], 1.4; in assay [20], 1.75. The z-score in [4] was -1.58 (inactive); in assay [12] it was -1.47.

Consider `CN(C)CCCCNC(=O)[C@H]1C[C@H]2C(=O)N[C@@H](Cc3ccccc3)C(=O)N2[C@H]1c1ccc(O)cc1`, for which the composite z-score is 0.725 in [1]; -0.0299 in assay [2]; -0.0646 in assay [3]; 1.4 in assay [5]; 1.2 in [6]; 0.425 in assay [7]. Further, the composite z-score in assay [8] was 1.39; in assay [9], 1.5; in [10], -0.44; in assay [11], 1.38; in assay [13] it was 1.17; in assay [14] it was 0.561. The composite z-score is 0.746 in assay [15]; -0.0866 in assay [16]; -0.0243 in assay [17]; 0.355 in assay [18]; 0.945 in [19]; 1.55 in assay [20]. For the same molecule, the z-score in assay [4] is -1.03 (inactive); in assay [12], 0.506.

With `[N-]=[N+]=NCc1ccccc1C[C@]1(C(=O)NCCN2CCOCC2)N=C(c2ccc(OCCCO)cc2)O[C@H]1c1ccccc1N=[N+]=[N-]`, the composite z-score in assay [1] worked out at 0.8; in assay [2], 0.838; in assay [3], 1.11; in [5], 0.636; in assay [6], 1.15; in assay [7], 0.294. The composite z-score in assay [8] was 0.504; in assay [9], -0.233; in assay [10] it was 0.819; in assay [11] it was 0.927; in assay [13] it was 0.391; in assay [14], 1.2. The composite z-score was found to be 0.655 in assay [15]; 0.0903 in assay [16]; 0.21 in assay [17]; 1.73 in assay [18]; 1.51 in assay [19]; 0.919 in assay [20]. Also, the z-score was -0.947 (inactive) in assay [4] and -1.76 in [12].

Turning to `O=C/C=C/c1ccc(Cl)cc1`, the composite z-score in [1] was -0.34; in [2], -0.235; in assay [3], 0.0073; in [5], -0.513; in [6], -0.966; in [7], -0.301. The composite z-score in [8] was 0.0697; in [9] it was 0.0956; in [10] it was 0.934; in assay [11], -1.74; in assay [13] it was 0.163; in assay [14], -0.925. The composite z-score in [15] was -0.0367; in [16], -0.0846; in [17] it was -0.147; in [18], -0.426; in assay [19] it was -0.381; in assay [20], 0.0933. The results for the z-score in assay [4] and in assay [12] were -1.05 (inactive) and -0.482, respectively.

With `CCCNC(=O)[C@@]1(c2ccc([N+](=O)[O-])cc2)CC(=O)N(CC23CC4CC(CC(C4)C2)C3)[C@@H]1c1ccc(CO)cc1`, the composite z-score in assay [1] is 0.814; in assay [2], 0.644; in [3], -0.0905; in assay [5] it was 0.425; in assay [6], 0.108; in assay [7] it was 0.533. Besides, the composite z-score is 1.34 in [8]; 0.138 in [9]; -0.247 in [10]; 0.914 in [11]; 0.421 in assay [13]; -0.865 in assay [14]. The composite z-score in [15] was -0.827; in [16], 0.0004; in assay [17], -0.569; in assay [18], 0.0278; in assay [19], -0.303; in assay [20] it was 1.01. Also, the z-score in [4] was 0.228 (inactive); in assay [12], -2.86.
